“And” between values parts separate entries of the source, which are not always exact repeats. Identical values can stand only once. Counter-ions that a name gives are not always drawn.
Experiments:
Assay in all cases: cell viability relative to vehicle control; higher = less cytotoxic
Settings in all cases: 10 µM
K562 = tested on: K562
Method in brief: (§1)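 Four leukaemia lines, as CRISPR-edited mutant clones and isogenic wild-type clones, were tested against Selleck bioactive, kinase and epigenetic probe libraries after removal of identity-inconsistent compounds. Cells were exposed to a single 10 µM dose for 48 h, and CellTiter-Glo luminescence was then read. Viability was calculated relative to the on-plate vehicle control.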

MARIMO = tested on: MARIMO
Method in brief: as §1

MOLM14 = tested on: MOLM14
Method in brief: as §1

OCI-AML2 = tested on: OCI-AML2
Method in brief: as §1

| Structure (SMILES) | cell viability (K562; SRSF2 genotype: SRSF2 P95H/wt) | cell viability (K562; SRSF2 genotype: SRSF2 wt/wt) | cell viability (MARIMO; SRSF2 genotype: SRSF2 P95H/wt) | cell viability (MARIMO; SRSF2 genotype: SRSF2 wt/wt) | cell viability (MOLM14; SRSF2 genotype: SRSF2 P95H/wt) | cell viability (MOLM14; SRSF2 genotype: SRSF2 wt/wt) | cell viability (OCI-AML2; SRSF2 genotype: P95H/wt) | cell viability (OCI-AML2; SRSF2 genotype: wt/wt) |
| --- | --- | --- | --- | --- | --- | --- | --- | --- |
| N[C@@H]1CN(c2c(F)cc3c(=O)c(C(=O)O)cn([C@@H]4C[C@@H]4F)c3c2Cl)CC12CC2 [Sitafloxacin hydrate] | 103% and 104% | 91.9% | 104% | 105% | 105% | 103% | 102% | 107% |
| COC1(c2sc3c(N4CCOCC4)nc(-c4cnc(N)nc4)nc3c2C)COC1 | 40.8% and 45.4% | 40.3% | 47.9% | 38% | 26.3% | 24.1% | 4.68% | 16.4% |
| CN(C)c1ccc2nc3ccc(=[N+](C)C)cc-3sc2c1 [Methylene Blue] | 33.4% and 27.2% | 17.1% | 13.1% | 14.2% | 5.69% | 2.58% | 5.27% | 7.07% |
| C[C@@]1(c2cc(-c3cncnc3)c(F)cc2F)CCSC(N)=N1 | 100% and 99.9% | 100% | 104% | 105% | 92.2% | 102% | 100% | 99.2% |
| O=C(O)c1cccnc1 [Niacin (Nicotinic acid)] | 108% and 98.1% | 109% | 99.3% | 111% | 103% | 101% | 74% | 78.7% |
| Cc1ccc(-n2[nH]c(C)c(N=Nc3cccc(-c4cccc(C(=O)O)c4)c3O)c2=O)cc1C [Eltrombopag] | 77.1% and 80.1% | 74.4% | 62.2% | 71.6% | 77% | 74.6% | 68.8% | 70.1% |
| C[C@H](CC[C@@H](O[C@@H]1O[C@H](CO[C@@H]2O[C@H](CO)[C@@H](O)[C@H](O)[C@H]2O)[C@@H](O)[C@H](O)[C@H]1O[C@@H]1O[C@H](CO)[C@@H](O)[C@H](O)[C@H]1O)C(C)(C)O)[C@H]1CC[C@@]2(C)[C@@H]3CC=C4[C@@H](CC[C@H](O[C@@H]5O[C@H](CO[C@@H]6O[C@H](CO)[C@@H](O)[C@H](O)[C@H]6O)[C@@H](O)[C@H](O)[C@H]5O)C4(C)C)[C@]3(C)[C@H](O)C[C@]12C [Mogroside V] | 94.9% and 96.3% | 101% | 92.7% | 104% | 104% | 104% | 103% | 97.7% |
| COCCc1ccc(OCC(O)CNC(C)C)cc1 (stereo not drawn) [Metoprolol tartrate] | 107% and 106% | 106% | 102% | 104% | 104% | 105% | 106% | 106% |
| CO[C@H]1CC[C@H](N2C(=O)CNc3ncc(-c4ccc(C(C)(C)O)nc4)nc32)CC1 | 27.9% and 28% | 29.7% | 36.3% | 32.3% | 28.1% | 24.1% | 26% | 29.6% |
| NCC(=O)CCC(=O)O [5-Aminolevulinic acid hydrochloride] | 94.7% and 105% | 103% | 109% | 101% | 99.1% | 105% | 108% | 96.3% |
| COc1cc2c(cc1OC)CC(=O)N(CCCN(C)C[C@H]1Cc3cc(OC)c(OC)cc31)CC2 [Ivabradine HCl (Procoralan)] | 97.8% and 97.4% | 93.7% | 97.4% | 109% | 99.6% | 106% | 95.8% | 107% |
| O=C(c1ccc(Oc2ccccc2)cc1Cl)c1c[nH]c2ncnc(N[C@@H]3CC[C@@H](CO)OC3)c12 | 9.11% and 19% | 14.3% | 23.1% | 22.1% | 12.6% | 17% | 13.4% | 16.1% |
| COc1cc(O)c2c(c1)oc(=O)c1c3cc(O)c(O)cc3oc21 [Wedelolactone] | 84.6% and 90.9% | 76.1% | 87.2% | 102% | 61.3% | 67.2% | 68.3% | 82.1% |
| NC(=O)c1ccc(N(C(N)=O)c2c(F)cccc2F)nc1-c1ccc(F)cc1F | 97.7% and 97.3% | 94.1% | 94% | 97.5% | 96.1% | 105% | 95.3% | 103% |
| OC(Cn1cncn1)(Cn1cncn1)c1ccc(F)cc1F [Fluconazole] | 112% and 99.8% | 101% | 98% | 107% | 103% | 101% | 96.9% | 95.7% |
| O=NO [Sodium Nitrite] | 107% and 104% | 95.9% | 99.9% | 99.4% | 96.4% | 101% | 97.8% | 99.5% |
| CN(C)C1CCN(C(=O)c2ccc(NC(=O)Nc3ccc(-c4nc(N5CCOCC5)nc(N5CCOCC5)n4)cc3)cc2)CC1 | 34.1% and 32.1% | 26.6% | 43.2% | 34.9% | 22.1% | 21.3% | 10.5% | 16.2% |
| CC(C)=CC[C@@H](O)C1=CC(=O)c2c(O)ccc(O)c2C1=O [Shikonin] | 1.68% and 0.52% | 0.87% | 0.3% | 0.35% | 0.44% | 0.28% | 0.19% | 0.25% |
| CN(C)C(=O)Nc1cccc(-c2ccc(N(C)C)cc2)c1 [Atglistatin] | 90.1% and 82.6% | 91.3% | 91.4% | 99.9% | 96.8% | 92.4% | 92.7% | 89.2% |
| CC(C)=CCC[C@](C)(O[C@@H]1O[C@H](CO)[C@@H](O)[C@H](O)[C@H]1O)[C@H]1CC[C@]2(C)[C@@H]1[C@H](O)C[C@@H]1[C@@]3(C)CC[C@H](O)C(C)(C)[C@@H]3[C@@H](O[C@@H]3O[C@H](CO)[C@@H](O)[C@H](O)[C@H]3O[C@@H]3OC[C@@H](O)[C@H](O)[C@H]3O)C[C@]12C [Notoginsenoside R1] | 98.4% and 101% | 94.8% | 106% | 104% | 106% | 103% | 94.6% | 96.7% |
| Clc1ccccc1C(c1ccccc1)(c1ccccc1)n1ccnc1 [Clotrimazole (Canesten)] | 92.1% and 91.2% | 75.9% | 81.5% | 87.3% | 89.4% | 84.6% | 77.4% | 90% |

| Structure (SMILES) | cell viability (K562; SRSF2 genotype: SRSF2 P95H/wt) | cell viability (K562; SRSF2 genotype: SRSF2 wt/wt) | cell viability (MARIMO; SRSF2 genotype: SRSF2 P95H/wt) | cell viability (MARIMO; SRSF2 genotype: SRSF2 wt/wt) | cell viability (MOLM14; SRSF2 genotype: SRSF2 P95H/wt) | cell viability (MOLM14; SRSF2 genotype: SRSF2 wt/wt) | cell viability (OCI-AML2; SRSF2 genotype: P95H/wt) | cell viability (OCI-AML2; SRSF2 genotype: wt/wt) |
| --- | --- | --- | --- | --- | --- | --- | --- | --- |
| CCn1cc(NC(=S)Nc2cc(Cl)ccc2OC)c(C(N)=O)n1 | 92% and 90.5% | 89.8% | 99.1% | 99.4% | 96.9% | 95% | 95.2% | 92.5% |
| CN(C)C(=O)c1cc2cnc(Nc3ccc(N4CCNCC4)cn3)nc2n1C1CCCC1 [Ribociclib (LEE011)] | 96.4% and 111% | 110% | 68% | 64.7% | 54.2% | 46% | 62% | 57% |
| CCOC(=O)COc1ccc(/C=C2/SC(=S)NC2=O)cc1OC | 90.9% and 94.4% | 94.3% | 88.8% | 101% | 2.04% | 3.45% | 104% | 91.8% |
| O=C1CCC[C@@H]2[C@H]3CCC[N+]4([O-])CCC[C@@H](CN12)[C@@H]34 (stereo partly drawn) [Oxymatrine (Matrine N-oxide)] | 105% and 96.8% | 99% | 101% | 98.9% | 100% | 98.2% | 97.7% | 96.5% |
| C[C@H]1CN(C[C@H](Cc2ccccc2)C(=O)NCC(=O)O)CC[C@@]1(C)c1cccc(O)c1 [Alvimopan dihydrate] | 110% and 102% | 101% | 98.5% | 112% | 102% | 103% | 94.9% | 99.2% |
| Cc1cc(-c2ccc(CC(=O)Nc3ccc(-c4cccnc4)cc3)cc2)ccn1 | 77% and 83% | 86.9% | 81.5% | 86.3% | 103% | 102% | 74% | 78.9% |
| Cc1ccccc1CN1C2=NCCN2C(=O)C2=C1CCN(Cc1ccccc1)C2 [TIC10 analogue] | 98.2% and 97.9% | 95.9% | 104% | 104% | 103% | 103% | 88% | 101% |
| FC(F)c1nc2ccccc2n1-c1nc(N2CCOCC2)nc(N2CCOCC2)n1 | 71.3% and 77.2% | 70% | 49.4% | 43.4% | 32% | 32.9% | 13.8% | 27.2% |
| COc1ccc2c(c1O)-c1c(O)c(OC)cc3c1[C@H](C2)[N+](C)(C)CC3 [Magnoflorine] | 97.9% and 97.3% | 101% | 98% | 105% | 99.3% | 100% | 103% | 107% |
| C[C@@H]1[C@H](O)[C@@H](C)/C=C/C=C/C=C/C=C/C=C/C=C/C=C/[C@H](O[C@@H]2O[C@H](C)[C@@H](O)[C@H](N)[C@@H]2O)C[C@@H]2O[C@](O)(C[C@@H](O)C[C@@H](O)[C@H](O)CC[C@@H](O)C[C@@H](O)CC(=O)O[C@H]1C)C[C@H](O)[C@H]2C(=O)O [Amphotericin B] | 97.4% and 101% | 104% | 110% | 103% | 93.9% | 101% | 126% | 110% |
| NCc1ccc(S(N)(=O)=O)cc1 [Mafenide Acetate] | 102% and 98.3% | 94.8% | 95.8% | 106% | 91.9% | 101% | 102% | 110% |
| COc1cc(C(=O)NC2CCCNC2)cc(OC)c1OC (stereo not drawn) [Troxipide] | 98.2% and 99.3% | 101% | 102% | 106% | 103% | 100% | 99.7% | 105% |
| Cc1nc(N)sc1-c1ccnc(Nc2ccc(N3CCOCC3)cc2)n1 | 59.9% and 67.6% | 64.5% | 40.8% | 44.3% | 5.52% | 4.7% | 9.4% | 13.7% |
| COc1cc(NS(=O)(=O)c2ccc(N)cc2)nc(OC)n1 [Sulphadimethoxine] | 95.8% and 87.4% | 95.9% | 91.3% | 98% | 96.7% | 91.5% | 90.4% | 91.4% |
| O=CO [Formate] | 101% and 91.4% | 99% | 97.5% | 104% | 102% | 106% | 96.7% | 96% |
| CC(=O)CCc1ccc(OC(C)=O)cc1 [Pherocon (4-(4-Acetoxyphenyl)-2-butanone)] | 111% and 109% | 119% | 103% | 107% | 109% | 108% | 119% | 116% |
| C[C@@]12C[C@H](c3ccoc3)O[C@@]13C[C@H](OC3=O)[C@H]1[C@H]2C[C@@H]2C[C@H]1C(=O)O2 [Diosbulbin B] | 103% and 104% | 102% | 105% | 108% | 108% | 110% | 102% | 101% |
| CCOC(=O)C1=C[C@]2(CC)CCCN3CCc4c(n1c1ccccc41)[C@@H]32 [Vinpocetine (Cavinton)] | 93.6% and 101% | 95.6% | 96.5% | 110% | 101% | 101% | 89.5% | 101% |
| COc1cc(Cc2cnc(N)nc2N)cc(OC)c1OC [Trimethoprim] | 102% and 101% | 94.4% | 103% | 104% | 102% | 104% | 101% | 101% |
| CC1(C)CC[C@]2(C(=O)O[C@@H]3O[C@H](CO)[C@@H](O)[C@H](O)[C@H]3O)CC[C@]3(C)C(=CC[C@@H]4[C@@]5(C)CC[C@H](O[C@@H]6O[C@H](C(=O)O)[C@@H](O)[C@H](O)[C@H]6O[C@@H]6O[C@H](CO)[C@@H](O)[C@H](O)[C@H]6O)C(C)(C)[C@@H]5CC[C@]43C)[C@@H]2C1 [Ginsenoside Ro] | 101% and 95.6% | 95.9% | 102% | 110% | 100% | 98.5% | 97.8% | 109% |

From the supplement of paper PMC10981050
